Measured values published in the supplement of paper PMC9177965.

Legend:
[1] = test system: HT29 RNF43 G659fs (RNF43 659mut, CRISPR-edited); experiment: cell viability activity relative to DMSO (negative = inhibition); higher = more viable cells (less growth inhibition); conditions: 5 µM; 96 h
Description: (§1)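 Broad Repurposing Library primary screen at a single dose of 5 uM. HT29 sg-Ctrl and HT29 RNF43 G659fs CRISPR-edited isogenic cells were seeded at 2500 cells/well in 384-well plates in duplicate and treated for 96 h. Viability was read by CellTiter-Glo and reported as % activity relative to DMSO, with MG132 as the positive control (negative = growth inhibition).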

[2] = test system: HT29 sg-Ctrl (RNF43 wildtype); experiment: as above; conditions: 5 µM; 96 h
Description: as §1

SMILES | cell viability activity [1] [%] | cell viability activity [2] [%]
COCCN1CCN(Cc2ccc(-c3n[nH]c4c3C(=O)c3c(NC(=O)NN5CCOCC5)cccc3-4)cc2)CC1 | -78.2 | -79.4
Cn1cc(-c2ccncc2)c(-c2ccc(OCc3ccc4ccccc4n3)cc2)n1 | -46.2 | -38.8
COC[C@H](NC(=O)c1cnc(C)s1)C(=O)N[C@@H](COC)C(=O)N[C@@H](Cc1ccccc1)C(=O)[C@@]1(C)CO1 | -95.3 | -93.6
CCS(=O)(=O)c1cccc(-c2cc(C(=O)NC3CCN(C)CC3)c(C)c3[nH]c4ncc(C)cc4c23)c1 | -90.1 | -85.9
CN(C)CCOc1ccc(-c2nc(-c3ccc4c(c3)CC/C4=N\O)c(-c3ccncc3)[nH]2)cc1 | -28.5 | -37.9
CN1CCC(CNc2ccc3ncc(-c4cccc(OC(F)(F)F)c4)n3n2)CC1 | -53 | -52.2
N[C@@H](Cn1ccc(=O)n(Cc2ccccc2C(=O)O)c1=O)C(=O)O | -36.8 | -34.1
O=[N+]([O-])c1ccccc1S(=O)(=O)NCC1CCC(CNCC2CCc3ccccc3C2)CC1 (configuration not stated) | -63.8 | -61.4
Nc1nc(Nc2ccc3c(c2)CCC(N2CCCC2)CC3)nn1-c1cc2c(nn1)-c1ccccc1CCC2 (configuration not stated) | -28.9 | -31.9
CN(C)CCOc1ccc(-c2nc(-c3ccncc3)c(-c3ccc4c(c3)CC/C4=N\O)[nH]2)cc1 | -44.3 | -45.8
CC[C@H](C)[C@@H]([C@@H](CC(=O)N1CCC[C@H]1[C@H](OC)[C@@H](C)C(=O)N[C@@H](Cc1ccccc1)c1nccs1)OC)N(C)C(=O)[C@@H](NC(=O)[C@H](C(C)C)N(C)C)C(C)C | -55.7 | -43
